Reference: PubChem BioAssay (Tox21)
Unmarked numbers belong to inactive results. Inconclusive results are not listed. Entries that show only a call come without a potency. Active and inactive are the calls of the source. Unless noted, the call rests on the fitted dose curve; in most records, active means well fitted curve in the direction sought with a large enough effect in the repeat runs; inconclusive means weak or mixed curves; inactive means no such curve, though single readings can be large; an effect the other way counts as inactive or inconclusive.

How the values were obtained:
[1] = qHTS assay for small molecule agonists of the p53 signaling pathway - cell viability (AID 651633; calls by dose curve;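 further: p53RE-bla HCT reporter cells with a stable beta-lactamase p53 reporter; series mostly up to about 83 µM; nearly all actives have a fitted effect of over 30% in size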)
How it was run: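 p53RE-bla cells, seeded at 4,000 per well and rested 5 h at 37 C/5% CO2, received compounds in DMSO for 16 h at 37 C. CellTiter-Glo was then added, and luminescence was read after 30 min at room temperature to gauge cytotoxicity.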

[2] = qHTS assay for small molecules that induce genotoxicity in human embryonic kidney cells expressing luciferase-tagged ATAD5 - cell viability (AID 651634; calls by dose curve; further: nearly all actives have a fitted effect of over 25% in size)
How it was run: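 Cytotoxicity counterscreen in HEK293T cells bearing an ATAD5-luciferase reporter: live-cell protease activity measured by CellTiter-Fluor fluorescence after 15.5 hr compound exposure.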

[3] = qHTS assay to test for compound auto fluorescence at 460 nm (blue) in HEK293 cells (AID 720678)
How it was run: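 Cells were seeded and left to adhere for 4-5 hr at 37C. Compounds were then pin-transferred. After an overnight incubation at 37C under 5% CO2, intrinsic fluorescence at 405/460 nm was measured and referenced to triamterene.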

[4] = qHTS assay to test for compound auto fluorescence at 590 nm (red) in HEK293 cells (AID 720679)
How it was run: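 Each well held 2,000 HEK293 cells in medium containing 10% dialyzed FBS. Following 4-5 hr attachment at 37C, 23 nL test compound or DMSO was added; plates sat overnight, and red fluorescence (540/590nm) was recorded.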

[5] = qHTS assay to test for compound auto fluorescence at 460 nm (blue) in HEK293 cell free culture (AID 720681)
How it was run: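 Test compounds were pinned into cell-free culture medium (DMEM with 10% FBS) and fluorescence was read directly at Ex/Em 405/460 nm. Signals were expressed as fluorescence equivalents of triamterene, with DMSO vehicle as control.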

[6] = qHTS assay to test for compound auto fluorescence at 590 nm (red) in HEK293 cell free culture (AID 720683)
How it was run: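 Tox21 10K library compounds were pinned into cell-free DMEM with 10% FBS and fluorescence was read at excitation 540 nm. Activity is expressed as Rose Bengal sodium equivalency.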

[7] = qHTS assay to test for compound auto fluorescence at 460 nm (blue) in HepG2 cell free culture (AID 720685)
How it was run: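 Compound (23 nL) or DMSO pinned into cell-free MEM with 10% FBS; blue fluorescence read at 405/460 nm excitation/emission, expressed as auto-fluorescence equivalency to triamterene.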

[8] = qHTS assay to test for compound auto fluorescence at 535 nm (green) in HepG2 cell free culture (AID 720686)
[9] = qHTS assay to identify small molecule antagonists of the glucocorticoid receptor (GR) signaling pathway - cell viability counter screen (AID 720693); further: nearly all actives have a fitted effect of over 55% in size
[10] = qHTS assay to identify small molecule antagonists of the androgen receptor (AR) signaling pathway - cell viability counter screen (AID 743033; further: nearly all actives have a fitted effect of over 45% in size)
[11] = qHTS assay to identify small molecule antagonists of the androgen receptor (AR) signaling pathway using the MDA cell line - cell viability counter screen (AID 743041; further: nearly all actives have a fitted effect of over 45% in size)
How it was run: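 Viability counter screen run alongside the AR antagonist reporter: cells seeded 5 h before compound, R1881 added, 16 h incubation at 37C without CO2, fluorescent CellTiter-Fluor signal quantified.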

[12] = tested on: thyroid hormone receptor (rat, GH3 cells); assay: qHTS assay to identify small molecule agonists of the thyroid receptor (TR) signaling pathway (AID 743066; calls by dose curve)
[13] = qHTS assay to identify small molecule antagonists of the estrogen receptor alpha (ER-alpha) signaling pathway - cell viability counter screen (AID 743074; calls by dose curve;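 further: HEK293 cells carrying ER-alpha-UAS-bla reporter stimulated with 17beta-estradiol; nearly all actives have a fitted effect of over 45% in size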)
[14] = qHTS assay to identify small molecule antagonists of the estrogen receptor alpha (ER-alpha) signaling pathway using the BG1 cell line - cell viability counter screen (AID 743081);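 further: compound given together with 17beta-estradiol as the ER stimulus; series mostly up to about 70 µM; nearly all actives have a fitted effect of over 45% in size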
[15] = target: Aromatase (Homo sapiens) (UniProt P11511); assay: qHTS assay to identify aromatase inhibitors (AID 743083); further: series mostly up to about 70 µM; nearly all actives have a fitted effect of over 55% in size
Aromatase (Homo sapiens), sequence (P11511 whole entry, looked up): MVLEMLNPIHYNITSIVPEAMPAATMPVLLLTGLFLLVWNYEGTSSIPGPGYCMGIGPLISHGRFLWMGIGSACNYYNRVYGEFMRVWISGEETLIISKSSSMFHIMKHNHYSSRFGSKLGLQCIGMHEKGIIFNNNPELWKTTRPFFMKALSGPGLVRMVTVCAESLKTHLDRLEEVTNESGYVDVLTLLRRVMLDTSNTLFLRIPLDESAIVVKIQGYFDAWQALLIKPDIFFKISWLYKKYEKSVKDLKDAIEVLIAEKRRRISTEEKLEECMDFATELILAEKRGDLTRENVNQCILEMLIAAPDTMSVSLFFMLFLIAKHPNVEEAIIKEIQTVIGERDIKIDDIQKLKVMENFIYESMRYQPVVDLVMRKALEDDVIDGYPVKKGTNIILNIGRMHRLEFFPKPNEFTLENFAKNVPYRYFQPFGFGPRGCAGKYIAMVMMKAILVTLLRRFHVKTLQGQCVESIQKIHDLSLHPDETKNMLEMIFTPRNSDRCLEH

[16] = qHTS assay to identify aromatase inhibitors - cell viability counter screen (AID 743084);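 further: cells stimulated with testosterone during compound exposure; nearly all actives have a fitted effect of over 55% in size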
[17] = qHTS assay to identify small molecule that activate the aryl hydrocarbon receptor (AhR) signaling pathway - cell viability counter screen (AID 743086)
How it was run: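 HepG2-AhR-luc (HG2L7.5c1) cells, 4000/well, were preincubated 5 h at 37C, exposed to compound in qHTS format for 24 hr at 37C, then given CellTiter-Fluor for 30 min; viability was read as fluorescence in the reporter wells.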

[18] = qHTS assay to identify small molecule phospholipidosis (PLD) inducers (AID 1259344; active means well fitted curve in the direction sought with a large enough effect; an effect the other way counts as inactive or inconclusive)
How it was run: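 HepG2 cells grown on collagen I take up LipidTOX Red while exposed to compound for 24 h; after fixation they are imaged at 20x and pit metrics are extracted.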

[19] = target: Nuclear receptor subfamily 1 group I member 2 (Rattus norvegicus) (UniProt Q9R1A7); assay: Rat pregnane X receptor (rPXR) activation by small molecules, qHTS assay (AID 1346983); conditions: rPXR luciferase reporter cells, One-Glo luminescence, 24 h; max activation: active compounds read high; further: nearly all actives have a fitted effect of over 20% in size
Nuclear receptor subfamily 1 group I member 2 (Rattus norvegicus), sequence (Q9R1A7 whole entry, looked up): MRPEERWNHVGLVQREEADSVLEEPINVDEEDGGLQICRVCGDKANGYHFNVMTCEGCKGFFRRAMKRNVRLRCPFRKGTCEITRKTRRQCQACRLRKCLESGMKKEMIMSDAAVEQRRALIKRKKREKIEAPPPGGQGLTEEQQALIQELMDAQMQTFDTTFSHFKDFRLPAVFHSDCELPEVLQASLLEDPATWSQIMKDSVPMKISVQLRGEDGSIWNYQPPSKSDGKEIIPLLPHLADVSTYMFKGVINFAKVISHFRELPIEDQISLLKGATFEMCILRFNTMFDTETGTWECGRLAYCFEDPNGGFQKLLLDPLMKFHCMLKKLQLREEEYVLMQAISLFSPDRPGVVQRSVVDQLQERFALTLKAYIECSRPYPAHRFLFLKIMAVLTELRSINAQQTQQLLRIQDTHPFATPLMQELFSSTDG
How it was run: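 Cell-based rPXR luciferase reporter assay, 2,000 cells per well, rested 5hr at 37 C before compound addition in DMSO, then 24 hr at 37 C. One-Glo reagent was added and luminescence read after 30 min at room temperature.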

[20] = qHTS assay to identify small molecule antagonists of the thyroid receptor (TR) signaling pathway (AID 743065); further: nearly all actives have a fitted effect of over 55% in size; further: potency means the concentration at half of the fitted maximal effect
How it was run: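 GH3.TRE-Luc rat pituitary cells carrying two TR response elements driving luciferase were plated for 4 h, given compound plus 1 nM T3 (final), and incubated 23.5 h at 37 C. ONE-Glo luminescence measured reporter inhibition; CellTiter-Fluor fluorescence tracked cytotoxicity.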

Row | SMILES | Potency [1] | Potency [2] | Potency [3] | outcome [4] | Potency [5] | outcome [6] | Potency [7] | Potency [8] | Potency [9] | Potency [10] | Potency [11] | Potency [12] | Potency [13] | Potency [14] | Potency [15] | Potency [16] | Potency [17] | Potency [18] | max activation [19] [%] | Potency [20]
1 | c1cc2c(c(NC3=NCCN3)c1)CCCC2 | inactive | inactive | inactive | inactive | inactive | inactive | inactive | inactive | inactive | inactive | inactive | inactive | inactive | inactive | inactive | inactive | inactive | inactive | -5.45 | –
2 | CCNC(C)Cc1cccc(C(F)(F)F)c1 (stereo not drawn) | inactive | inactive | inactive | inactive | inactive | inactive | inactive | inactive | inactive | inactive | inactive | inactive | inactive | inactive | inactive | inactive | inactive | inactive | -1.05 | inactive
3 | OC(c1ccccc1)(c1ccccc1)C1CN2CCC1CC2 (stereo not drawn) | inactive | inactive | inactive | inactive | inactive | inactive | inactive | inactive | inactive | inactive | inactive | inactive | inactive | inactive | inactive | inactive | inactive | inactive | 17.5 | 29.8 µM (active)
4 | CCC1(C)CC(=O)NC(=O)C1 | inactive | inactive | inactive | inactive | inactive | inactive | inactive | inactive | inactive | inactive | inactive | inactive | inactive | inactive | inactive | inactive | inactive | inactive | 0.0054 | inactive
5 | C=CCN(C1=NCCN1)c1c(Cl)cccc1Cl | inactive | inactive | inactive | inactive | inactive | inactive | inactive | inactive | inactive | inactive | inactive | inactive | inactive | inactive | inactive | inactive | inactive | inactive | -3.97 | inactive
6 | Oc1c(Cl)cc(Cl)cc1Cl | – | – | inactive | inactive | inactive | inactive | inactive | inactive | – | – | – | inactive | – | – | inactive | – | – | – | – | inactive
7 | NC1=NC(=O)N2CC12 (stereo not drawn) | inactive | inactive | inactive | inactive | inactive | inactive | inactive | inactive | inactive | inactive | inactive | inactive | inactive | inactive | inactive | inactive | inactive | inactive | -1.23 | inactive
8 | CC(C)(O)[C@@H]1[C@H]2OC(=O)[C@@H]1[C@]1(O)C[C@H]3O[C@]34C(=O)O[C@H]2[C@]14C | inactive | inactive | inactive | inactive | inactive | inactive | inactive | inactive | inactive | inactive | inactive | inactive | inactive | inactive | – | – | inactive | inactive | -2.48 | inactive
9 | COc1ccc2c3c1O[C@H]1C(=O)CC[C@H]4[C@@H](C2)N(C)CC[C@]314 | inactive | inactive | inactive | inactive | inactive | inactive | inactive | inactive | inactive | inactive | inactive | inactive | – | inactive | inactive | inactive | inactive | inactive | -2.81 | –
10 | C[C@]12CC[C@H]3[C@@H](CCC4=C(Cl)C(=O)CC[C@@]43C)[C@@H]1CC[C@@H]2O | inactive | inactive | inactive | inactive | inactive | inactive | inactive | inactive | inactive | inactive | inactive | inactive | inactive | inactive | inactive | inactive | inactive | inactive | -0.226 | 13.3 µM (active)
11 | C#CCN1CC(=O)N(COC(=O)C2C(C=C(C)C)C2(C)C)C1=O (stereo not drawn) | inactive | inactive | inactive | inactive | inactive | inactive | inactive | inactive | inactive | inactive | inactive | inactive | inactive | inactive | inactive | inactive | inactive | inactive | 7.13 | inactive
12 | CC(=O)OC1CN2CCC1CC2 (stereo not drawn) | inactive | inactive | inactive | inactive | inactive | inactive | inactive | inactive | inactive | inactive | inactive | inactive | inactive | inactive | inactive | inactive | inactive | inactive | -0.436 | inactive
13 | CCC/C=C/C=C/C(=O)O[C@H]1/C(=C/C(=O)OC)C[C@H]2C[C@H]([C@@H](C)O)OC(=O)C[C@H](O)C[C@@H]3C[C@H](OC(C)=O)C(C)(C)[C@](O)(C[C@@H]4C/C(=C/C(=O)OC)C[C@H](/C=C/C(C)(C)[C@]1(O)O2)O4)O3 | inactive | inactive | inactive | inactive | inactive | inactive | inactive | inactive | inactive | inactive | inactive | inactive | – | inactive | inactive | inactive | inactive | inactive | 2.43 | 9.44 µM (active)
